High-throughput results deposited in PubChem BioAssay by University of Pittsburgh Molecular Library Screening Center.
Only a selection was taken, and hits are over-represented in it overall.
HIV RNase H inh: blocks HIV-1 RNase H cleavage of RNA/DNA duplex; P04585; RT-RNase H RNA/DNA duplex cleavage, fluorescence; inhibition, % at 10 µM; actives 1.9% (n = 65,000); AID 565; in the data active = inhibition above about 50%
* marks the source's active call; other numbers are inactive results; ! = not active in a repeat.

SMILES	HIV RNase H inh
CCC(=O)Nc1ccc(S(=O)(=O)Nc2cccc(C)c2)cc1OC	-63.4
CCOC(=O)c1sc(=S)n(-c2cc(F)ccc2F)c1N	72.0*
Cc1ccc2cc3cc(C(=O)NCc4ccco4)oc3nc2c1	51.1*
CCc1ccc(NC(=O)CCNS(=O)(=O)c2cccc3nonc23)cc1	-19.9
O=c1c2cc(N3CCOCC3)ccc2[nH]c(=S)n1Cc1ccco1	55.3*
O=C(CSc1ccccn1)c1ccc(F)cc1	64.5*
Cn1c(Cn2cnc3ccccc32)nnc1SCc1ccccc1	-3.4
Cc1cc(C)c(N2CCN(S(=O)(=O)N3CCCCCC3)CC2)c(C)c1	8.4
COc1ccc(-c2noc(CSc3nc(N)c(-c4ccccc4)c(=O)[nH]3)n2)cc1	-14.5
CCN(CC)S(=O)(=O)c1cccc(C(=O)OCc2cc(=O)n3nc(C)sc3n2)c1	-23.2
O=C(Nc1cccc(NC(=O)c2nccc3ccccc23)c1)c1ccco1	-6.1
Cc1ccc(NC(=O)CCSc2nnc(-c3ccco3)o2)cc1	7.5
C=CCn1c(SCC(=O)Nc2ccccc2OC)nnc1-c1ccccn1	-18.9
Cc1cc(NC(=O)c2ccc(S(=O)(=O)N3CCCC3)cc2)nc2c1c(=O)oc1ccccc12	72.0*
Cc1cc(C)nc(N2CCC(C(=O)Nc3cccc(C(F)(F)F)c3)CC2)n1	8.5
O=C(Nc1nnc(CC(=O)N2CCOCC2)s1)c1cccs1	-2.2
COc1cc(C2C3=C(CC(C)(C)CC3=O)Nc3c2c(=O)[nH]c(=O)n3Cc2ccccc2)ccc1O (stereo not given)	67.5*!
CCOc1ccc2[nH]c(=O)c(CN(Cc3ccc(F)cc3)C(=O)c3ccco3)cc2c1	42.0
Cn1c(Cn2c(=O)sc3ccccc32)nnc1SCC(=O)Nc1ccc2c(c1)OCO2	16.4
Cc1ccc(S(=O)(=O)NC(CC(=O)NCC2CCCO2)c2ccco2)cc1 (stereo not given)	-1.5
COc1ccc(CC(NC(C)=O)C(=O)NC2CCN(S(=O)(=O)c3ccccc3)CC2)cc1OC (stereo not given)	5.3
COc1ccc(Cn2c3nc4ccccc4nc3c3c(=O)n(Cc4ccco4)c(C)nc32)cc1	61.7*
Cc1ccc(-c2c3c(=O)n(C)c(=O)n(C)c3c3c(C)cc(C)nn23)cc1	-25.6
Clc1ccc(-c2nn3c(Cn4cnc5ccccc54)nnc3s2)c(Cl)c1	71.5*
COc1ccc(-c2ccc(-c3noc(-c4ccccc4F)n3)c(OC)n2)cc1	54.2*
SMILES	HIV RNase H inh
CCC1CCCCN1C(=O)CSc1nnc(CNC(=O)COc2ccc(Cl)cc2)o1 (stereo not given)	-3.5
CC1=CCC2C(=O)N(c3nc(C)cc(C)n3)C(=O)C2C1 (stereo not given)	-8.8
COC(=O)Cn1cnc2c(nnn2-c2cccc(Cl)c2)c1=O	-3.7
CN(C)c1cc(O)c(C(=S)Nc2ccccc2)c(N(C)C)c1	-74.7
O=C(Nc1ccc2nc(-c3cccs3)c(-c3cccs3)nc2c1)N1CCOCC1	2.7
CN1CCN(c2ncnc3c2sc2nc(N4CCCC4)c4c(c23)CC(C)(C)OC4)CC1	2.5
CCCCn1c(CCC(=O)O)ccc1-c1cccs1	-9.8
CC1(C)C(=O)C2(CCCC2)C(=O)OC1c1ccco1 (stereo not given)	-4.2
Cc1oc(C(=O)O)cc1CSCc1cc(C(=O)O)c(C)o1	51.0*
CCCCCc1nnc(NC(=O)C2CCCO2)s1 (stereo not given)	64.0*
Cc1ccc(S(=O)(=O)Nc2nonc2C)cc1	-1.3
CN(C)c1ccc(C2C3C(=O)NC(=O)C3ON2c2ccc(Cl)cc2)cc1 (stereo not given)	3.3
COc1cccc(CN(Cc2cccnc2)S(=O)(=O)c2ccc(-n3cnnn3)c(C)c2)c1OC	-13.1
CCOc1ccc2nc(NC(=O)CN3CCC(n4nnc5cc(F)ccc54)CC3)sc2c1	0.5
CCCn1c(SCc2cc(=O)oc3ccc4ccccc4c23)n[nH]c1=O	12.4
CN(C)c1ccc(NC(=O)CSc2nc3c(c(=O)[nH]2)CCCC3)cc1	-1.6
CCCn1c(SCc2cc(=O)[nH]c3ccccc23)nc2c1c(=O)n(C)c(=O)n2C	-8.9
CC1CCCCN1c1nnc(NC(=O)Cn2c(=O)oc3ccccc32)s1 (stereo not given)	0.1
Cc1noc2nc(-c3cccs3)cc(-c3nnc4n3CCCCC4)c12	-4.0
CCOc1ccc(CC(=O)NCc2cn3c(C)csc3n2)cc1	-13.0
CCCCCn1c(=O)c(C(=O)Nc2ccncc2)c(O)c2ccccc21	82.5*
CSc1nnc2c(n1)OC=Nc1ccccc1-2	-10.6
CCOC(=O)c1sc2nc(-c3ccco3)c3c(c2c1N)CC(C)(C)OC3	90.0*
CCCOC(=O)NC(CC)COC(=O)Nc1cccc(C)c1C (stereo not given)	-4.7
Cc1[nH]c2ccc(CNS(=O)(=O)c3ccc(S(=O)(=O)N4CCOCC4)cc3)cc2c1C	7.1
SMILES	HIV RNase H inh
C=CCOc1ccccc1/C=c1\sc2nc(=O)c(C)nn2c1=O	13.4
CCCCOC(=O)C1CCCC(C(=O)OCCCC)N1 (stereo not given)	-6.5
COc1ccc(C2/C(=C(\O)c3ccc4c(c3)OCCO4)C(=O)C(=O)N2CCCN(C)C)c(OC)c1 (stereo not given)	1.4
COc1ccccc1NC(=O)CCc1nc(-c2cccs2)no1	-7.9
CCN(CC)S(=O)(=O)c1ccc(Br)c(OC)c1	-67.4
Cc1ccc(C)c(NC(=O)CNS(=O)(=O)c2ccccc2)c1	-4.3
Cc1ccc(/C=c2\sc3nc(-c4ccccc4Br)nn3c2=O)o1	50.7*
C=CCOC(=O)N1CCN(c2cccc(C(F)(F)F)c2)CC1	-6.3
CCOc1ccc(C2CC(c3cccc(OC)c3OC)n3nnnc3N2)cc1Cl (stereo not given)	-1.1
CCOC(=O)c1[nH]c(C)c(C(=O)c2cc(F)ccc2F)c1C	-86.1
Cc1cccc2nc(Cn3c(=O)n(CCC(=O)NCc4ccco4)c(=O)c4ccccc43)cc(=O)n12	-14.5
CC(C)c1ccc(C2CC(=O)N3CN(Cc4ccco4)CSC3=C2C#N)cc1 (stereo not given)	59.5*
COc1ccc(C2C3=C(CC(C)(C)CC3=O)Nc3c2c(=O)[nH]c(=O)n3Cc2ccccc2)cc1OC (stereo not given)	4.9
N#C/C(C(=O)N1CCOCC1)=C1/SC=C(c2ccccc2)N1c1ccccc1	0.4
CCOC(=O)N1CCN(c2cc3[nH]c(=S)[nH]c3cc2F)CC1	61.1*
O=C(c1ccc2nc(N3CCOCC3)sc2c1)N1CCCC1	-3.4
CCn1c(SCC(=O)N(Cc2ccccc2)C2CCS(=O)(=O)C2)nc2ccccc2c1=O (stereo not given)	-9.7
Cc1ccccc1NS(=O)(=O)c1cc(C(N)=O)ccc1C	-11.8
CCc1cc(=O)oc2cc(OC(C)C(=O)O)c(Cl)cc12 (stereo not given)	-12.0
CCOC(=O)c1c(-c2cccs2)csc1NC(=O)c1ccco1	28.1
O=C(CSc1nnc(COc2ccccc2)o1)N1CCN(c2ccccc2)CC1	2.2
Cc1ccc(N2C(=O)[C@@H]3C(c4ccc(F)cc4)=NO[C@@H]3C2=O)cc1	2.4
COc1ccccc1NC(=O)CCn1c(=O)sc2ccccc21	-35.3
O=C1c2ccccc2S(=O)(=O)N1CC(O)Cn1ccc2ccccc21 (stereo not given)	-7.3
